The values below come from PubChem BioAssay AID651820 (National Center for Advancing Translational Sciences (NCATS), 2012).

Each structure is given as a SMILES string. Screen size: about 340,000 compounds; about 12,000 (3.5%) were called active. Inconclusive results (about 18%) are left out. What follows is part of a selection rich in actives, with near analogues and random picks from the rest. Unmarked numbers belong to inactive results. The call rests on the fitted dose curve; in most records, active means well fitted inhibition curve with a large enough effect; inconclusive means small, poorly fitted or top-dose-only effect, or another doubt; inactive means no such curve, though single readings can be large or run the other way.
On the % scale 0 is the no-effect control and ±100 the full control effect; potency means the concentration at half of the fitted maximal effect.

This assay in a line: qHTS Assay for Inhibitors of Hepatitis C Virus (HCV). The settings on record: Huh7.5.1 HCVcc-Cre infection, luciferase reporter, 44 h; series mostly up to 41.8 µM; activity change, negative = inhibition: at the top concentration. Put shortly:
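A cell-based infection assay in which seeded cells (1,000 per well) receive test compound after 4 h, are inoculated with HCVcc-Cre at approximately 0.5 moi, and are incubated 44 h before luminescence detection.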
On the technique in general: qHTS replaces the single test concentration by a dilution series.
As to `COc1ccc(OC)c(Nc2nc3ccccc3n3cnnc23)c1`, the Potency is 10 µM (active).

As to `COc1ccc(/C=C(\NC(=O)c2ccccc2)C(=O)NCCN2CCOCC2)cc1OC`, the “activity change, negative = inhibition” value was 11.8%.

For `CCCCNc1nc2c(c(=O)[nH]c(=O)n2C)n1CCOc1ccccc1`, the “activity change, negative = inhibition” value is -4.32%.

Turning to `CS(=O)(=O)N(CC(=O)N1CCc2ccccc2C1)c1ccc(Br)cc1`, the “activity change, negative = inhibition” value was 0.897%.

Consider `CC(=O)Nc1ccc(NC(=O)CSC2=NS(=O)(=O)c3ccccc3N2)cc1`, for which the “activity change, negative = inhibition” value is -2.83%.

Take `CC(=O)Nc1ccc(-c2csc(NC(=O)Nc3ccccc3)n2)cc1`: the Potency is 10 µM (active).

Consider `Cc1ccc(/C=C/C(=O)OCC(=O)NCc2ccc(Cl)cc2)o1`, for which the “activity change, negative = inhibition” value was 1.37%.

On to `COC(=O)C1=C(C)Nc2ncnn2C1c1cccnc1` (configuration not stated), for which the “activity change, negative = inhibition” value is 4.06%.

As for `CC(C)(C)c1ccc(Oc2ccc(N)cc2)cc1`, the Potency was 3.55 µM (active).

`CC(=O)N1CCc2c(sc(NC(=O)CCS(=O)(=O)c3ccc(C)cc3)c2C(N)=O)C1`: the “activity change, negative = inhibition” value was 11.6%.

On to `COc1ccccc1-n1nnnc1SCC(=O)NC(=O)Cc1ccccc1`, for which the “activity change, negative = inhibition” value is 3.1%.

For `CCCn1nnc2sc3c(c2c1=O)CCC(C)C3` (configuration not stated), the “activity change, negative = inhibition” value was 0.285%.

`CSc1ccc(S(=O)(=O)NC2CCCCC2)cc1`: the “activity change, negative = inhibition” value was 15.8%.

On to `COc1ccc(NS(=O)(=O)c2ccc(N3CCOCC3)c(NC(=O)/C=C/C(=O)O)c2)cc1`, for which the “activity change, negative = inhibition” value was -1.43%.

Consider `COc1ccc2[nH]c3ccc(OC)cc3c2c1`, for which the Potency was 25.1 µM (active).

For the compound `COc1ccc(CNS(=O)(=O)c2ccc(NC(=O)N3CCCCC3)cc2)cc1`, the Potency is 8.91 µM (active).

For `CC1CC(=NNC(=O)C2COc3ccccc3O2)CC(C)(C)C1` (configuration not stated), the “activity change, negative = inhibition” value is -16.6%.

As for `CCOc1ccc(CC(=O)NCCS(=O)(=O)N2CCN(c3ccccc3)CC2)cc1`, the activity change, negative = inhibition is -0.883% [at 8.37 µM].

`Cc1cccc(NC(=O)CN2CCN(CC(=O)NCC3(N4CCCCC4)CCCCC3)CC2)c1C`: the “activity change, negative = inhibition” value was 6.26%.

Take `O=S1(=O)CCOC[C@H](Cc2ccccc2)N1Cc1ccccc1Br`: the “activity change, negative = inhibition” value was -7.83%.

Regarding `COc1cccc(/C=N/Nc2ncc(C(F)(F)F)cc2Cl)c1O`, the Potency is 5.62 µM (active).

Take `COc1ccc(CCNC(=O)c2ccc3c(c2)NC(=O)C(N2CCOCC2)S3)cc1OC` (configuration not stated): the “activity change, negative = inhibition” value was -4.67%.

Regarding `O=C(c1ccccc1[N+](=O)[O-])N1CCC2(CC1)OCCO2`, the “activity change, negative = inhibition” value was 17.8%.

As to `Cc1ccc(S(=O)(=O)N2CCOCC2)cc1NC(=O)COC(=O)c1cnccn1`, the “activity change, negative = inhibition” value is 0.865%.

Regarding `O=C(N/N=C/c1ccc([N+](=O)[O-])o1)c1cn(-c2ccccc2)nc1-c1ccc(F)cc1`, the “activity change, negative = inhibition” value was -13.3%.

Take `CN(C)C(=O)N=NC(=O)N(C)C`: the “activity change, negative = inhibition” value is 2.13%.

Turning to `C=CCC1(CC=C)CCCN1C(=O)c1cc(COc2ccc(-n3cncn3)cc2)on1`, the Potency is 5.01 µM (active).

Regarding `CN(C(=O)COC(=O)c1nc(Cl)ccc1Cl)C1CCS(=O)(=O)C1` (configuration not stated), the “activity change, negative = inhibition” value was -7.4%.

Consider `COc1ccccc1N(C)S(=O)(=O)c1ccc(C(=O)NC2CCCCCC2)cc1`, for which the Potency was 11.2 µM (active).

As to `COc1ccc(NC(=O)c2cccc(Cl)c2)c[n+]1[O-]`, the Potency is 3.16 µM (active).

As to `O=C(NCCC1=CCCCC1)c1ccc(-n2cncn2)cc1`, the “activity change, negative = inhibition” value is 1.61%.

`CCOc1ccc(-c2nc(N)ncc2-c2ccccc2OC)c(O)c1`: the “activity change, negative = inhibition” value was -9.58%.

With `COC(=O)Cc1ccc(Oc2ncc(C(F)(F)F)cc2Cl)cc1`, the “activity change, negative = inhibition” value is -12.6%.

Turning to `COc1cc(OC)c(C(=O)NNC(=O)c2ccc(NS(=O)(=O)c3cccs3)cc2)cc1OC`, the “activity change, negative = inhibition” value was -11.4%.

As to `CCc1cc2c(SCC(=O)Nc3ncc(Cl)c(C)c3Cl)ncnc2s1`, the “activity change, negative = inhibition” value is -1.3%.

For `CN(C)S(=O)(=O)c1ccc(C(=O)NCC(C)(C)N2CCOCC2)cc1`, the “activity change, negative = inhibition” value is 14.9%.

Turning to `Cn1c(=O)c2c(nc(NCc3ccccc3)n2CC(N)=O)n(C)c1=O`, the “activity change, negative = inhibition” value is 9.34%.

For `O=[N+]([O-])c1ccc(N2CCOCC2)cc1`, the “activity change, negative = inhibition” value is 9.72%.

`CC[C@@H](C)[C@@H]1CN([C@@H](C)CN2CCC[C@H]2CN2C(N)=NC[C@H]2C(C)C)C(=N)N1CCc1ccc(Cl)c(Cl)c1`: the “activity change, negative = inhibition” value is -49.6%.

Turning to `O=C(CN1CCOCC1)Nc1ccccc1`, the “activity change, negative = inhibition” value was -2.17%.

With `Cc1cc(C(=O)N/N=C/c2ccc(N3CCOCC3)cc2)c(C)o1`, the “activity change, negative = inhibition” value is -11.3%.

For `CC1=C(C(N)=O)C(c2ccc(Br)cc2)n2ncnc2N1` (configuration not stated), the “activity change, negative = inhibition” value is 6.56%.

Take `C=CCn1c(=N)n(CC(O)COc2ccc(OC)cc2)c2ccccc21` (configuration not stated): the Potency was 5.62 µM (active).

`O=C(NCc1cccnc1)c1cc(S(=O)(=O)N2CCOCC2)c(Cl)cc1Cl`: the “activity change, negative = inhibition” value was 10.9%.

As for `O=c1[nH]c(SCc2cccc(F)c2)nc2ccccc12`, the “activity change, negative = inhibition” value is -6.28%.

Turning to `CCN(CC(=O)Nc1ccc(NC(C)=O)cc1)C(=O)CSC(=S)N1CCCC1`, the “activity change, negative = inhibition” value was 13%.

As for `CC(Cc1ccccc1)NCCC(c1ccccc1)c1ccccc1` (configuration not stated), the Potency is 10 µM (active).

For `CC(NC(=O)c1cccc(S(=O)(=O)N2CCc3ccccc3C2)c1)c1ccco1` (configuration not stated), the “activity change, negative = inhibition” value is 16.5%.

With `CC(OC(=O)c1ccccc1NCCO)C(=O)Nc1ccnn1C(C)C` (configuration not stated), the “activity change, negative = inhibition” value was -14.7%.

With `Cc1cccn2c(=O)nc(SCC(=O)NCc3ccccc3Cl)nc12`, the activity change, negative = inhibition was 2.77% [at 8.37 µM].

In the case of `COc1cccc(NC(=S)NCc2ccco2)c1`, the “activity change, negative = inhibition” value is -5.4%.

Regarding `O=C(O)c1ccc(S(=O)(=O)c2ccccc2)s1`, the “activity change, negative = inhibition” value is 4.5%.
